Screens as filed in PubChem BioAssay.
IL-1B inflam inh – blocks inflammasome-driven IL-1 beta release; hit rate 4.7% among 360,000; THP-1 LPS/ATP IL-1B secretion, AlphaLISA, 16 h; stronger effect = lower value; activity change, % at 57.5 µM; AID 743279; in the data active = activity change below about -50%; inconclusive = mostly about -30% to -49%; note: % is set by controls: 0 for no effect and ±100 for the full control effect
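Secreted IL-1B measured by AlphaLISA bead assay after 16 h compound exposure of THP-1 cells; compounds (final up to 57.5 uM) added 1 h before LPS (250 ng/mL) and ATP (1.25 mM) stimulation; lower signal means less secretion.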
TDP1 cell CPT – growth inhibition of DT40 Tdp1-/-;hTDP1 cells with camptothecin (screen for TDP1 inhibitors); chicken DT40 Tdp1-/-;hTDP1 cells + 20 nM CPT, ATP luminescence, 48 h; Potency, µM (series often up to 46.2 µM), inactives show at the highest dose activity change, negative = growth inhibition, most hits filed as inhibitors; hit rate 12% among 420,000; AID 686979; note: potency is the fitted concentration of half-maximal effect; % is set by controls: 0 for no effect and ±100 for the full control effect; nearly all actives have a fitted effect of over 55% in size
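Chicken DT40 Tdp1-/- cells stably complemented with human TDP1 were seeded at 400 cells/well in medium containing 20 nM camptothecin, exposed to pin-transferred compounds, and grown at 37 °C for at least 48 hr. Viability was read as ATP luminescence.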
ASM inhibitor – human S-ASM enzyme inhibition | P17405 | placental ASM, HMU-PC fluorogenic substrate, 60 min | Potency, µM (highest dose often 57.5 µM), inactives show at the top dose activity change, negative = inhibition, hits mostly inhibitors | hit rate 0.006% among 340,000 | AID 504937; note: potency is the fitted concentration of half-maximal effect
Target sequence (P17405 47-631 limits assumed): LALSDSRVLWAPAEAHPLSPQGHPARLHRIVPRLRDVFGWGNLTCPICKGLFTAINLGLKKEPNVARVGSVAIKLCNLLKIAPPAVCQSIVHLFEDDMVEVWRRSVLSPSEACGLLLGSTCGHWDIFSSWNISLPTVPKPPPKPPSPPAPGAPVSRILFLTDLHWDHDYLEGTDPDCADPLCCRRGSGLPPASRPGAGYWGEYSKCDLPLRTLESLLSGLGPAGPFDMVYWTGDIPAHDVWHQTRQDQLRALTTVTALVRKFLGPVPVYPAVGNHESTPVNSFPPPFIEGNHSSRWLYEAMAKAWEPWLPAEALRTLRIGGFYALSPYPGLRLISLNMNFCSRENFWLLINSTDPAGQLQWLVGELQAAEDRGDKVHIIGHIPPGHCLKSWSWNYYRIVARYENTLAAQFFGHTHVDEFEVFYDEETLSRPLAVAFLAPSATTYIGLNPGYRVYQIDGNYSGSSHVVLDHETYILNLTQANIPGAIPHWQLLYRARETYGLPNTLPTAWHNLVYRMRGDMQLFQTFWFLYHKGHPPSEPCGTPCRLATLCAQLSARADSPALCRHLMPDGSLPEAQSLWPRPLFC
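Human placenta-derived ASM enzyme was preincubated with compound for 10 minutes at room temperature, then given fluorogenic substrate HMU-PC0 (9 uM final) for 60 minutes at 37 °C; a pH 10 stop preceded fluorescence reading at Ex 386/Em 447 nm.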
TDP1 cell noCPT – qHTS for Inhibitors of human tyrosyl-DNA phosphodiesterase 1 (TDP1): qHTS in cells in absence of CPT. DT40 Tdp1-/- hTDP1 cells, no CPT, ATP luminescence, 48 h. Potency, µM (titrated, usually from 46.2 µM), for the others: at the highest dose activity change, negative = growth inhibition, most hits filed as inhibitors. hit rate 15% among 420,000. AID 686978, 2013; note: potency is the fitted concentration of half-maximal effect; % is set by controls: 0 for no effect and ±100 for the full control effect; nearly all actives have a fitted effect of over 55% in size
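Growth of hTDP1-complemented DT40 Tdp1-knockout cells is measured by ATP luminescence after at least 48 hr compound exposure at 37 °C, with DMSO substituting for the 20 nM CPT used in the parallel screen.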
HepG2 tox-1 – counter-screen for TGF-b inhibitors: cytotoxicity in HepG2 cells; HepG2 CAGA-GFP viability, ATP luminescence, 18 h; Potency, µM (series often up to 46.1 µM), inactives show top-dose activity change, negative = cytotoxicity, usual class: cytotoxic; hit rate 0.76% among 410,000; note: potency is the fitted concentration of half-maximal effect
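HepG2 CAGA-GFP cells (1000/well, DMEM with 1% FBS) received compound, then TGF-beta at 500 pg/mL final, and were incubated 18 hours at 37 degrees C. Viability was read by CellTiter-Glo luminescence. Media-only wells were set as complete cell-killing and DMSO as no toxicity.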
TGFb inhibitor – TGF-b pathway inhibition; HepG2 CAGA-GFP TGF-b/SMAD3 reporter, GFP fluorescence, 18 h; TGF-beta stimulated, 500 pg/mL final; Potency, µM (series often up to 46.1 µM), for inactives: at the top dose activity, negative = inhibition, usual class: inhibitors; hit rate 1.2% among 410,000; note: potency is the fitted concentration of half-maximal effect; % is set by controls: 0 for no effect and ±100 for the full control effect; nearly all actives have a fitted effect of over 65% in size
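Inhibition was scored as loss of TGF-beta-induced (500 pg/mL final, 18 hours, 37 degrees C) GFP in HEPG2 cells carrying a CAGA-GFP reporter, in DMEM with 1% FBS. Well GFP was summed per cell; Activity was normalised to unstimulated and stimulated DMSO wells, then concentration-response fitting.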
TGFb confirm – TGF-b pathway inhibition, cherry-pick retest | hit rate 63% among 1,600 | Potency, µM (doses to about 46.1 µM), for the others: top-dose activity, negative = inhibition, usual class: inhibitors | HepG2 CAGA-GFP TGF-b reporter, GFP fluorescence, 18 h; cells stimulated with TGF-beta, 500 pg/mL | shares compounds with TGFb inhibitor; note: potency is the fitted concentration of half-maximal effect; % is set by controls: 0 for no effect and ±100 for the full control effect; nearly all actives have a fitted effect of over 65% in size
HepG2 tox-2 – HepG2 cytotoxicity, TGF-b inhibitor counterscreen; shares compounds with TGFb inhibitor; Potency, µM (doses to about 46.1 µM), for inactives: top-dose activity, negative = cytotoxicity, actives largely listed as inhibitors; hit rate 27% among 1,600; HepG2 CAGA-GFP viability, ATP luminescence, 18 h; cells stimulated with TGF-beta, 500 pg/mL; AID 720535; note: potency is the fitted concentration of half-maximal effect; % is set by controls: 0 for no effect and ±100 for the full control effect; nearly all actives have a fitted effect of over 70% in size
CCL64 TGFb inh – orthogonal confirmation of TGF-b inhibitors in CCL64 cells; shares compounds with TGFb inhibitor; CCL64 CAGA-GFP reporter, TGF-b stimulated, GFP fluorescence, 18 h; Potency, µM (highest dose often 46.1 µM), for inactives: at the highest dose activity, negative = inhibition, hits mostly inhibitors; hit rate 41% among 1,600; AID 720536; note: potency is the fitted concentration of half-maximal effect; nearly all actives have a fitted effect of over 65% in size
COP TGFb inh – validation of TGF-b inhibitors in HepG2 COP promoter reporter; HepG2 COP-GFP TGF-b reporter, GFP fluorescence, 18 h; cells stimulated by added recombinant TGF-beta; hit rate 3% among 1,600; shares compounds with TGFb inhibitor; Potency, µM (titrated, usually from 46.1 µM), for the others: at the top dose activity, negative = inhibition, hits mostly inhibitors; note: potency is the fitted concentration of half-maximal effect; nearly all actives have a fitted effect of over 70% in size
Starred values were filed as active, the others as inactive; i = inactive; ? = inconclusive; · = no result given. Most compounds without a hit are left out; they make up all but 19% or so of the library. Unless noted, calls come from the whole dose curve; as a rule, active = well fitted curve in the direction sought with a large enough effect; inconclusive = small, poorly fitted or top-dose-only effect, or another doubt; inactive = no such curve, though single readings can be large; an effect the other way counts as inactive or inconclusive.

SMILES	IL-1B inflam inh	TDP1 cell CPT	ASM inhibitor	TDP1 cell noCPT	HepG2 tox-1	TGFb inhibitor	TGFb confirm	HepG2 tox-2	CCL64 TGFb inh	COP TGFb inh
O=C1NCCCN1Cc1ccc(Cl)cc1	3	0%	1%	1%	-28%	1%	·	·	·	·
O=C(Nc1ccc([N+](=O)[O-])cc1)Nc1ccon1	0	0.41µM*	1%	0.33µM*	-27%	10µM*	?	-21%	?	-17%
Clc1ncccc1OCc1ccccc1	9	-2%	1%	-16%	1%	4%	·	·	·	·
COC(=O)c1ccc(NS(=O)(=O)c2ccc3c(c2)n(C)c(=O)n3C)cc1	14	-22%	-1%	?	2%	-2%	·	·	·	·
CNC(=S)N(CCc1c(C)[nH]c2ccccc12)Cc1cccnc1	-12	-26%	14%	?	-16%	0%	·	·	·	·
Cc1ccc(NC(=O)c2nc(S(=O)(=O)Cc3ccccc3C)ncc2Cl)cc1C	-100*	1.5µM*	-14%	1.6µM*	16µM*	7.1µM*	3.3µM*	10µM*	3.7µM*	?
COc1ccccc1NC(=O)c1nc(S(=O)(=O)Cc2ccccc2)ncc1Cl	-102*	1.3µM*	-2%	1.6µM*	-40%	4.5µM*	2.9µM*	5.8µM*	2.1µM*	15µM*
Nc1ccc(C(=O)N/N=C/c2cn(Cc3ccc(F)cc3)c3ccccc23)cc1	?	-26%	-7%	-10%	-13%	7.9µM*	5.8µM*	2.1µM*	-1%	20%
O=C(Nc1ccc([N+](=O)[O-])cc1)Nc1ccc(Cl)cc1F	-93*	2.6µM*	-2%	1.6µM*	2.8µM*	2.2µM*	?	?	4.1µM*	26%
COc1ccc(-c2csc(C(O)c3ccc(OC)cc3)n2)cc1 (stereo not drawn)	14	?	·	?	-11%	0%	·	·	·	·
O=C(Nc1ccc(Cl)cc1)Nc1csc([N+](=O)[O-])c1	·	18µM*	0%	9.2µM*	-26%	4µM*	6.5µM*	6.5µM*	5.2µM*	76%
COCCN=C1N[C@@H](c2ccc(Br)cc2)C(C(=O)OC)=C(C)N1Cc1ccccc1	?	?	-5%	?	-73%	10µM*	?	?	?	62%
